Compounds with a hit are over-represented: about 2.6% of the library has one in this group of screens.
uPA generation = cell surface uPA generation inhibition. cell surface uPA generation assay, qHTS. Potency, µM (highest dose often 38.3 µM), for the others: at the highest dose activity change, negative = inhibition, actives largely listed as inhibitors. 330,000 tested, 0.31% active. AID 540303; active = well fitted inhibition curve with a large enough effect; inconclusive = small, poorly fitted or top-dose-only effect; inactive = no such curve, though single readings can be large or run the other way; tested in mouse RAW 264.7 cells; note: potency is the fitted concentration of half-maximal effect; % is set by controls: 0 for no effect and ±100 for the full control effect; nearly all actives have a fitted effect of over 55% in size
Giardia killer = kills Giardia lamblia | Giardia lamblia trophozoite viability | activity change, % at 7.66 µM, hits read low | 340,000 tested, 0.15% active; in the data active = activity change below about -80%; inconclusive = between about -30% and that limit;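 note: parasites exposed to compound for two days anaerobically before the ATP read; % is set by controls: 0 for no effect and ±100 for the full control effect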
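ATP-content bioluminescence gauges trophozoite survival. Cells (100/well) receive compound and incubate anaerobically for 48 hrs at 37 deg C; detection reagent follows for 15-30 min at room temperature.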
HepG2 viability = kills HepG2 cells in TGF-b inhibitor counter-screen; AID 588856; HepG2 CAGA-GFP viability, ATP luminescence, 18 h; 410,000 tested, 0.76% active; Potency, µM (doses to about 46.1 µM), for inactives: at the top dose activity change, negative = cytotoxicity, usual class: cytotoxic; note: potency is the fitted concentration of half-maximal effect
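CellTiter-Glo luminescence gave cytotoxicity after 18 hours at 37 degrees C. The cells were HepG2 CAGA-GFP in 1% FBS DMEM, stimulated with 500 pg/mL TGF-beta after compound addition. %Activity was normalised to no-cell wells (complete cell-killing) and DMSO (no toxicity), and curves were fitted and classified.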
TGFb SMAD3 inh = blocks TGF-b signaling | HepG2 CAGA-GFP TGF-b/SMAD3 reporter, GFP fluorescence, 18 h; TGF-beta stimulated, 500 pg/mL final | Potency, µM (doses to about 46.1 µM), for inactives: at the top dose activity, negative = inhibition, hits mostly inhibitors | 410,000 tested, 1.2% active; note: potency is the fitted concentration of half-maximal effect; % is set by controls: 0 for no effect and ±100 for the full control effect; nearly all actives have a fitted effect of over 65% in size
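Using HEPG2 CAGA-GFP reporter cells at 1000 cells/well, we pinned test compounds, stimulated with recombinant TGF-beta (500 pg/mL final) and measured total well GFP after 18 h.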
ATXN2 expr inh = ATXN2 expression inhibition | HEK-293 ATXN2-luciferase reporter, luminescence, 24 h | Potency, µM (highest dose often 57 µM), for the others: at the highest dose activity change, negative = inhibition, usual class: inhibitors | 360,000 tested, 0.72% active; note: potency is the fitted concentration of half-maximal effect; % is set by controls: 0 for no effect and ±100 for the full control effect; nearly all actives have a fitted effect of over 55% in size
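qHTS (up to 57 uM final) was run with 24 h compound exposure of reporter cells at 37 °C. Each well was multiplexed: SteadyGlo luminescence measured ATXN2-luciferase expression after a fluorogenic Gly-Phe-AFC viability readout (25 uM final).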
ATXN viability = cell viability loss in ATXN counter-screen | S2 cells (HEK-293 line with an ATXN2-luciferase reporter) viability, CellTiter-Fluor protease fluorescence, 24 h | Potency, µM (series often up to 56.7 µM), hits mostly cytotoxic | 400,000 tested, 0.49% active | AID 651635; note: potency is the fitted concentration of half-maximal effect; nearly all actives have a fitted effect of over 40% in size
Starred values were filed as active, the others as inactive; i = inactive; ? = inconclusive; . = no result given; ! = not active in a repeat. Unless noted, calls come from the whole dose curve; as a rule, active = well fitted curve in the direction sought with a large enough effect; inconclusive = small, poorly fitted or top-dose-only effect, or another doubt; inactive = no such curve, though single readings can be large; an effect the other way counts as inactive or inconclusive.

SMILES	uPA generation	Giardia killer	HepG2 viability	TGFb SMAD3 inh	ATXN2 expr inh	ATXN viability
Cc1ccc(-c2nnc(SCC(=O)Nc3ccccc3F)o2)cc1	8.9µM*	-20	-65%	1%	-80%	i
Cc1ccc(OCCNC(=O)/C=C/c2ccccc2)cc1C	0%	-10	-12%	-22%	-1%	i
Cc1ncc(CO)c2c1Oc1nc(-c3ccccc3)nc(SCC(=O)N3CCOCC3)c1C2	-6%	-5	-12%	?	-2%	i
CCCCCCC[n+]1ccc(/C=C/c2c[nH]c3ccccc23)c2ccccc21	.	.	13µM*	7.1µM*	.	.
CCc1cc2c(=O)c(-c3cnn(-c4ccccc4)c3)c(C)oc2cc1OCC(=O)Nc1cccc(C)c1	-4%	-11	-2%	6%	?	1.8µM*
CCOc1ccc(CN2CCN(Cc3ccc4c(c3)c3ccccc3n4CC)CC2)cc1	.	.	-76%	10µM*	.	.
CCN1/C(=C/C(C)=O)Sc2ccc(OC)cc21	-7%	-1	-14%	5%	-15%	i
COC1=CC(=O)c2ccccc2C1=O	5µM*	-16	2.2µM*	1.4µM*	28µM*	i
Cc1nc2nc(C)n(CCN3CCOCC3)c(=O)c2c(-c2cccc([N+](=O)[O-])c2)c1C(=O)CCCCCCCCCCN1CCC(c2ccccc2)(c2ccccc2)CC1	-10%	-14	11µM*	7.1µM*	?	.
COc1cccc(CN2CCC3(CCC(CNC(=O)c4ccccc4)O3)CC2)c1 (stereo not given)	.	.	.	.	.	i
Cc1noc(C)c1CC(=O)N1CCOc2c(cc(-c3nc4ccccc4s3)cc2OC2CCOC2)C1 (stereo not given)	.	.	.	.	.	i
CN1N=C(N)c2cn(C3OC(COP(=O)(O)O)C(O)C3O)c3ncnc1c23 (stereo not given)	-12%	-6	-41%	0.28µM*	16%	i
COCCNC(=O)c1ccc2c3n(nc2c1)-c1ccc(Cl)cc1CO3	10µM*	-20	5%	3%	48%	i
CC/C=C1/N=C2C(=O)N(C)C(=O)N=C2N(C)N1	.	-88*	-94%	?	.	.
CCc1ccc(N=C2NC(=O)/C(=C/c3cc(Br)c(OCC(=O)O)c(OC)c3)S2)cc1	1%	17	-11%	1%	2%	i
Nc1nc(Cl)nc2c1ncn2[C@@H]1O[C@H](CO)[C@@H](O)[C@H]1F	.	.	.	.	0.0097µM*	.
CCCCCCCCCCCCOCCOCCOCCOCCOCCOCCOCCOCCOCCO	.	.	.	.	?	i
O=C(Nc1cccc(NC(=O)c2cc([N+](=O)[O-])ccc2Cl)n1)c1cc([N+](=O)[O-])ccc1Cl	8.9µM*	-26	-53%	?	.	.
CCOc1ccc(CCNC(=O)CSc2nnnn2C)cc1OCC	-2%	6	0%	2%	-5%	i
Oc1c(C(Nc2ccccn2)c2ccccn2)ccc2cccnc12 (stereo not given)	-13%	15	-16%	-19%	5µM*	?
Cc1cccc(NC(=O)c2c(NC(=O)C(F)(F)F)sc3c2CCCCC3)c1	.	.	-111%	1.6µM*	.	.
CCOC(=O)C1CCCN(C(=O)Cc2ccc(OC)c(OC)c2)C1 (stereo not given)	-1%	12	-37%	10%	4%	i
COc1cc(OC)c2c(-c3cccc(-c4ccc(O)cc4)c3)cc(=O)oc2c1	?	14	-19%	?	?	i
Cc1nc2c(OCc3cccc(Cl)c3)cccn2c1N(C)Cc1cccs1	.	.	11µM*	?	?	?
O=C(Nc1cccc(Cl)c1)c1cc(S(=O)(=O)NCCc2ccc(Cl)cc2)ccc1F	-7%	2	-126%	11µM*	-35%	i
SMILES	uPA generation	Giardia killer	HepG2 viability	TGFb SMAD3 inh	ATXN2 expr inh	ATXN viability
COc1ccc(CC(N)c2csc(Nc3cccc(OC)n3)n2)cc1 (stereo not given)	.	.	13µM*	?	-8%	?
O=[N+]([O-])c1cccc(CSc2nc3ccccc3[nH]2)c1	0%	3	-2%	14%	9%	i
Cc1ccccc1S(=O)(=O)N1[C@@H](c2ccccc2)C(C(=O)O)=CC[C@H]1c1ccc(Cl)cc1	-1%	9	-12%	?	-2%	i
CCCc1nc2ccc(Br)cn2c1Cc1ccccc1OC	.	.	-49%	16µM*	?	22µM*
CCOc1ccccc1Nc1sc(C(=O)c2ccccc2)c(N)c1C(=O)NCCc1ccccc1	.	.	-3%	-4%	6%	i
N=C1S/C(=C\c2ccc(-c3cccc(Cl)c3)o2)C(=O)N1c1nccs1	-3%	-3	2%	?	3.5µM*	5.6µM*
O=[N+]([O-])c1cccc2[nH]cnc12	.	.	-36%	-20%	.	.
C[C@@H]1CCC(=O)N(CC[C@H](Sc2ccccc2)c2ccccc2)CC1	-12%	21	-2%	18µM*!	-7%	?
CCOc1ccc(/C=N/NC(=O)C(O)c2ccccc2)c(O)c1 (stereo not given)	-11%	-24	-8%	0%	32µM*	i
Cc1cc(Cl)ccc1OCC(=O)NCC1Cc2cc(-c3cnccn3)ccc2O1 (stereo not given)	.	.	.	.	.	i
CCc1ncn(CCc2ccccc2OC)c1C(C)C	.	.	.	.	-3%	i
COc1ccc(N(C(=O)/C=C\C(=O)Nc2ccc(Cl)cc2)C(C(=O)NCc2ccco2)c2ccc(C)cc2)cc1 (stereo not given)	.	.	-45%	13µM*	.	.
CCOC(=O)c1ccc(N2C(=O)c3n[nH]c(-c4ccco4)c3C2c2cccc(O)c2)cc1 (stereo not given)	.	.	22µM*	13µM*	?	?
CC1(C)Cc2c(sc(NC(=O)c3ccc(C(=O)c4ccccc4)cc3)c2C(N)=O)C(C)(C)N1	-2%	8	18µM*	?	25µM*	?
O=[N+]([O-])c1ccc(O/N=[N+](\[O-])N2CCCCC2)c([N+](=O)[O-])c1	.	.	-2%	4%	.	.
CC(C)(C)OC(=O)NCCCCCNC(=O)c1nc[nH]c1C(=O)NCCCCCNC(=O)OC(C)(C)C	0%	11	-52%	?	22µM*	25µM*
C/C(N)=C(/C#N)C(=O)CSc1nc2ccccc2c(=O)n1Cc1ccc(F)cc1	9%	-17	-46%	11µM*	.	?
c1ccc(-c2nc(-c3cnc4ccccc4n3)cs2)cc1	.	.	-2%	16%	.	.
O=[N+]([O-])c1cccnc1Sc1ccc(F)cc1	0%	-11	7.1µM*	-13%	-13%	i
CCc1c(C)nc2cc(-c3ccc(OC)c(OC)c3)nn2c1N1CCCC1	6%	6	-93%	22µM*	?	?

Compound activity as filed in PubChem BioAssay.
